Read-out in assay [1]: Urokinase-type plasminogen activator receptor (uPAR), PLAUR (gene 5329)
The assay is described as follows: BSK_4H_uPAR: BioMAP Diversity Plus: 4H Assay for Urokinase-type plasminogen activator receptor (uPAR) Biomarker Activity (AID 2283030). The note with it: primary human endothelial cells (HUVEC); actives raise or lower the signal. The method in brief:
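Endpoint derived via bidirectional curve fitting against DMSO baseline; readout was ELISA detection of uPAR on umbilical vein endothelial cells at 24 h post-treatment, with SRB-stained parallel cultures assessing cytotoxicity.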

Read-out in assay [2]: Vascular endothelial growth factor receptor 2 (Homo sapiens) (UniProt P35968)
The assay is described as follows: BSK_4H_VEGFRII: BioMAP Diversity Plus: 4H Assay for Vascular endothelial growth factor receptor 2 (VEGFR2) Biomarker Activity (AID 2283031).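 As to AC50: cell-surface VEGFR2 protein level quantified by ELISA.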 The note with it: primary human endothelial cells (HUVEC); actives raise or lower the signal. A digest of the protocol: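 In this multiplexed HUVEC system, biomarker ELISA was performed after 24 h chemical exposure. Parallel SRB staining (TCA fixation, 560 nm) tracked cytotoxicity; DMSO served as baseline.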

Read-out in assay [3]: Human Leukocyte Antigen - DR isotype (HLADR), HLA-DRA (gene 3122)
The assay is described as follows: BSK_BE3C_HLADR: BioMAP Diversity Plus: BE3C Assay for Human Leukocyte Antigen - DR isotype (HLADR) Biomarker Activity (AID 2283032). The note with it: primary human bronchial epithelial cells; actives raise or lower the signal. A digest of the protocol:
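ELISA read-out of HLA-DR on human lung bronchial epithelial primary cells, measured 24 h post-dosing. Both increases and decreases were scored relative to DMSO vehicle.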

Read-out in assay [4]: Vascular cell adhesion molecule 1 (VCAM1), VCAM1 (gene 7412)
The assay is described as follows: BSK_4H_VCAM1: BioMAP Diversity Plus: 4H Assay for Vascular cell adhesion molecule 1 (VCAM1) Biomarker Activity (AID 2283033).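 As to outcome: cell-surface VCAM-1 protein measured by ELISA.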 To be noted: primary human endothelial cells (HUVEC); actives raise or lower the signal. The method in brief:
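ELISA read-out of VCAM-1 on human umbilical vein endothelium 24 hours after chemical dosing; gain or loss of signal was fitted relative to DMSO, with sulforhodamine B staining of parallel cultures flagging overt cytotoxicity.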

Read-out in assay [5]: Interferon-gamma inducible Protein 10 (IP10), CXCL10 (gene 3627)
Put plainly: BSK_BE3C_IP10: BioMAP Diversity Plus: BE3C Assay for Interferon-gamma inducible Protein 10 (IP10) Biomarker Activity (AID 2283034). To be noted: primary human bronchial epithelial cells; actives raise or lower the signal. The method in brief:
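Chemical is dosed onto human lung bronchial epithelial primary cells, cultures are incubated 24 h, and IP-10 is then quantified by ELISA. Gain or loss of signal is fitted in both directions relative to DMSO.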

Read-out in assay [6]: Monokine induced gamma interferon (MIG), CXCL9 (gene 4283)
The assay is described as follows: BSK_BE3C_MIG: BioMAP Diversity Plus: BE3C Assay for Monokine induced gamma interferon (MIG) Biomarker Activity (AID 2283035).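 As to outcome: MIG protein measured by ELISA in BE3C cultures after 24 h of dosing.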 The note with it: primary human bronchial epithelial cells; actives raise or lower the signal. A digest of the protocol: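 MIG level was determined by ELISA after 24 h chemical treatment of primary human bronchial epithelial cells. Values were fitted bidirectionally with DMSO as the negative control and activity baseline.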

Read-out in assay [7]: Transforming growth factor beta 1 (TGFb1), TGFB1 (gene 7040)
Put plainly: BSK_BE3C_TGFb1: BioMAP Diversity Plus: BE3C Assay for Transforming growth factor beta 1 (TGFb1) Biomarker Activity (AID 2283036;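 as to outcome: TGF-b1 protein level measured by ELISA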). The note with it: primary human bronchial epithelial cells; actives raise or lower the signal. The method in brief:
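Primary human lung bronchial epithelial cells; compound exposure 24 h; TGF-b1 by ELISA; bidirectional fit, DMSO baseline. Parallel SRB total-protein staining for cytotoxicity.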

Read-out in assay [8]: Plasminogen activator inhibitor-1 (PAI1), SERPINE1 (gene 5054)
The assay is described as follows: BSK_BE3C_PAI1: BioMAP Diversity Plus: BE3C Assay for Plasminogen activator inhibitor-1 (PAI1) Biomarker Activity (AID 2283037). To be noted: primary human bronchial epithelial cells; actives raise or lower the signal. The method in brief: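 Primary human lung bronchial epithelial cells; chemical dosing; 24 h; PAI-1 measured by ELISA; bidirectional fit referenced to DMSO as negative control.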

Read-out in assay [9]: urokinase plasminogen activator (uPA), PLAU (gene 5328)
The assay is described as follows: BSK_BE3C_uPA: BioMAP Diversity Plus: BE3C Assay for urokinase plasminogen activator (uPA) Biomarker Activity (AID 2283038).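 As to outcome: uPA protein level quantified by ELISA in cell cultures; uPA read one day after compound addition.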 The note with it: primary human bronchial epithelial cells; actives raise or lower the signal. The method in brief:
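Using confluent primary human lung bronchial epithelial cultures, we dosed chemicals, waited 24 h, then ran a uPA ELISA, fitting bidirectionally against DMSO.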

Read-out in assay [10]: Urokinase-type plasminogen activator receptor (uPAR), PLAUR (gene 5329)
The assay is described as follows: BSK_BE3C_uPAR: BioMAP Diversity Plus: BE3C Assay for Urokinase-type plasminogen activator receptor (uPAR) Biomarker Activity (AID 2283039).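 As to outcome: uPAR protein level measured by ELISA on the cells; cells exposed to compound for one day before measurement.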 To be noted: primary human bronchial epithelial cells; actives raise or lower the signal. A digest of the protocol: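 Human bronchial epithelial primary cells; chemical exposure 24 h; uPAR by ELISA; bidirectional fit vs DMSO control.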

Read-out in assay [11]: Interleukin-6 (IL6), IL6 (gene 3569)
The assay is described as follows: BSK_CASM3C_IL6: BioMAP Diversity Plus: CASM3C Assay for Interleukin-6 (IL6) Biomarker Activity for (AID 2283040). To be noted: primary human coronary artery smooth muscle cells; actives raise or lower the signal.

Read-out in assay [12]: Tissue plasminogen activator (tPA), PLAT (gene 5327)
Put plainly: BSK_BE3C_tPA: BioMAP Diversity Plus: BE3C Assay for Tissue plasminogen activator (tPA) Biomarker Activity (AID 2283041).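 As to outcome: tPA level quantified by ELISA one day after compound addition.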 The note with it: primary human bronchial epithelial cells; actives raise or lower the signal. The method in brief:
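Primary human lung bronchial epithelial cultures receive test chemical; after 24 h, tPA is quantified by ELISA, and gain or loss of signal is fitted bidirectionally relative to DMSO baseline.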

Read-out in assay [13]: Interleukin-8 (IL8), CXCL8 (gene 3576)
Put plainly: BSK_CASM3C_IL8: BioMAP Diversity Plus: CASM3C Assay for Interleukin-8 (IL8) Biomarker Activity (AID 2283042).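 Also: IL-8 protein level quantified by ELISA.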 The note with it: primary human coronary artery smooth muscle cells; actives raise or lower the signal.

Read-out in assay [14]: Human Leukocyte Antigen - DR isotype (HLADR), HLA-DRA (gene 3122)
The assay is described as follows: BSK_CASM3C_HLADR: BioMAP Diversity Plus: CASM3C Assay for Human Leukocyte Antigen - DR isotype (HLADR) Biomarker Activity (AID 2283043).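 Also: cell-surface HLA-DR protein level quantified by ELISA.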 To be noted: primary human coronary artery smooth muscle cells; actives raise or lower the signal.

Read-out in assay [15]: Macrophage colony-stimulating factor (MCSF), CSF1 (gene 1435)
Put plainly: BSK_CASM3C_MCSF: BioMAP Diversity Plus: CASM3C Assay for Macrophage colony-stimulating factor (MCSF) Biomarker Activity (AID 2283044).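 Also: M-CSF protein amount quantified by ELISA after 24 h exposure.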 The note with it: primary human coronary artery smooth muscle cells; actives raise or lower the signal.

Read-out in assay [16]: Low-density lipoprotein receptor (LDLR), LDLR (gene 3949)
The assay is described as follows: BSK_CASM3C_LDLR: BioMAP Diversity Plus: CASM3C Assay for Low-density lipoprotein receptor (LDLR) Biomarker Activity (AID 2283045).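 Also: LDLR protein level on the cell surface quantified by ELISA.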 The note with it: primary human coronary artery smooth muscle cells; actives raise or lower the signal.

Read-out in assay [17]: Monocyte Chemoattractant Protein-1 (MCP1), CCL2 (gene 6347)
Put plainly: BSK_CASM3C_MCP1: BioMAP Diversity Plus: CASM3C Assay for Monocyte Chemoattractant Protein-1 (MCP1) Biomarker Activity (AID 2283046).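 Also: MCP-1 level quantified by ELISA 24 h after dosing.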 The note with it: primary human coronary artery smooth muscle cells; actives raise or lower the signal.

A short description of assay [18]: BSK_CASM3C_Proliferation: Cell Proliferation Assessment in the BioMAP Diversity Plus: CASM3C Assay (AID 2283047).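 Also: sulforhodamine B total protein stain as relative cell number at 560 nm; sub-confluent cells exposed 48 h before staining; fitted both ways against DMSO so gain or loss of cell number.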 The note with it: primary human coronary artery smooth muscle cells.
Read-out in assay [19]: Monokine induced gamma interferon (MIG), CXCL9 (gene 4283)
Put plainly: BSK_CASM3C_MIG: BioMAP Diversity Plus: CASM3C Assay for Monokine induced gamma interferon (MIG) Biomarker Activity (AID 2283048).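 Also: MIG protein level measured by ELISA.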 To be noted: primary human coronary artery smooth muscle cells; actives raise or lower the signal.

Read-out in assay [20]: serum amyloid A (SAA), SAA1 (gene 6288)
Put plainly: BSK_CASM3C_SAA: BioMAP Diversity Plus: CASM3C Assay for serum amyloid A (SAA) Biomarker Activity (AID 2283049).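 Also: SAA protein level quantified by ELISA.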 The note with it: primary human coronary artery smooth muscle cells; actives raise or lower the signal.

The results in this text go back to PubChem BioAssay (EPA / NIEHS).

Active and inactive are the calls of the source. The calls were made as follows: active = hit-call score of the fitted dose curve at least 0.9, where 1 is the maximum; inactive = score below 0.9.

Regarding `Cc1ccc(O)cc1C`, the result in assay [1], in assay [2], in [3], in [4], in [5] and in [6] was inactive. For the same compound, the outcome in assay [7], in assay [8], in assay [9], in assay [10], in assay [11] and in [12] was inactive. Besides, the outcome in assay [13], in [14], in assay [15], in assay [16], in [18] and in assay [19] was inactive. For the same compound, in assay [20], the outcome was inactive. Also, the AC50 in [17] is 0.658 µM (active).
For the compound `Cc1ccc(N)cc1N`, the result in assay [1], in assay [2], in [3], in assay [4], in assay [5] and in [6] was inactive. For the same compound, the outcome in assay [7], in assay [8], in assay [9], in assay [10], in assay [11] and in [12] was inactive. For the same compound, the outcome in assay [13], in assay [14], in [15], in assay [16], in [17] and in assay [18] was inactive. In addition, the outcome in assay [19] and in [20] was inactive.
With `ClC(Cl)(Cl)c1ccccc1`, the result in assay [1], in [2], in assay [3], in [4], in assay [5] and in assay [6] was inactive. In addition, the outcome in assay [7], in assay [8], in [9], in assay [10], in assay [11] and in assay [12] was inactive. In addition, the result in [13], in assay [14], in [15], in assay [16], in assay [17] and in assay [18] was inactive. Further, the result in assay [19] and in assay [20] was inactive.
As for `O=c1ssc(Cl)c1Cl`, the AC50 in assay [1] is 7.3 µM (active); in assay [3], 8.51 µM (active); in assay [4], 3.91 µM (active); in [5], 3.38 µM (active); in assay [6] it was 12.6 µM (active); in assay [7] it was 14.8 µM (active). For the same compound, the concentration at half-maximal activity (AC50) is 11.7 µM (active) in [8]; 9.31 µM (active) in assay [9]; 12.2 µM (active) in assay [10]; 4.33 µM (active) in assay [11]; 7.68 µM (active) in assay [12]; 3.54 µM (active) in assay [14]. Besides, the AC50 in assay [15] was 5.46 µM (active); in assay [17], 5.7 µM (active); in assay [18], 1.69 µM (active); in assay [19] it was 24.4 µM (active); in [20], 1.4 µM (active). Besides, the outcome in assay [2], in assay [13] and in assay [16] was inactive.
Consider `CCOc1ccc(C(C)(C)COCc2cccc(Oc3ccccc3)c2)cc1`, for which the result in assay [1], in [2], in assay [3], in [4], in assay [5] and in [6] was inactive. Moreover, the result in assay [7], in assay [8], in assay [9], in assay [10], in assay [11] and in assay [13] was inactive. Also, the result in assay [14], in assay [15], in assay [16], in assay [17], in assay [18] and in assay [19] was inactive. Besides, the outcome in assay [20] was inactive. Also, the half-maximal activity concentration (AC50) in assay [12] was 0.668 µM (active).
In the case of `CCCCN(CCCC)N=O`, the result in assay [1], in [2], in [3], in [4], in [5] and in [6] was inactive. For the same compound, the result in assay [7], in assay [8], in assay [9], in [10], in assay [11] and in assay [12] was inactive. The result in assay [13], in assay [14], in assay [15], in assay [16], in [17] and in assay [18] was inactive. Besides, the outcome in [19] and in assay [20] was inactive.
On to `ClC1=C(Cl)C2(Cl)C3C(Cl)C(Cl)CC3C1(Cl)C2(Cl)Cl` (stereo not given), for which the AC50 in assay [1] is 38 µM (active); in [2], 30.3 µM (active); in assay [3], 15.2 µM (active); in assay [4], 27.3 µM (active); in assay [5], 34.9 µM (active); in [6], 30.6 µM (active). For the same compound, the AC50 was 9.17 µM (active) in assay [7]; 36.1 µM (active) in [8]; 20 µM (active) in assay [14]; 31.1 µM (active) in assay [18]; 20 µM (active) in assay [20]. For the same compound, the result in assay [9], in [10], in assay [11], in assay [12], in assay [13] and in [15] was inactive. The result in [16], in assay [17] and in [19] was inactive.
